Assay results taken from PubChem BioAssay (Tox21).
Records with an inconclusive call do not appear. Calls of active or inactive are those of the source. Unless noted, calls come from the whole dose curve; as a rule, active = well fitted curve in the direction sought with a large enough effect in the repeat runs; inconclusive = weak or mixed curves; inactive = no such curve, though single readings can be large; an effect the other way counts as inactive or inconclusive.

Key:
[1] = qHTS assay to identify small molecule agonists of the TGF-beta/Smad signaling pathway - cell viability counter screen (AID 1346829); note: top concentration of the series differs between compounds; nearly all actives have a fitted effect of over 45% in size
Summary of the method: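 Tox21 qHTS format: SBE-bla HEK 293T cells treated with DMSO-dissolved compounds for 5 hr; CellTiter-Glo luminescence after 30 min at room temperature.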

[2] = qHTS assay to identify small molecule agonists of the TGF-beta/Smad signaling pathway (AID 1346859; active = well fitted activation curve with a large enough effect in the signal ratio in the repeat runs, not every such curve was filed as active; the % refers to the signal ratio; note: series mostly up to about 77 µM)
Summary of the method: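 Dual-wavelength fluorescence (460/530 nm emission) quantified beta-lactamase expression under the Smad binding element in HEK 293T cells following 5 hr compound treatment at 37 C.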

[3] = target: Thyrotropin-releasing hormone receptor (Homo sapiens) (UniProt P34981); assay: qHTS assay to identify small molecule antagonists of the thyrotropin-releasing hormone receptor (TRHR) signaling pathway (AID 1346877; active = well fitted inhibition curve with a large enough effect in the repeat runs, not every such curve was filed as active; note: series mostly up to about 51 µM)
Thyrotropin-releasing hormone receptor (Homo sapiens), sequence (P34981 whole entry, looked up): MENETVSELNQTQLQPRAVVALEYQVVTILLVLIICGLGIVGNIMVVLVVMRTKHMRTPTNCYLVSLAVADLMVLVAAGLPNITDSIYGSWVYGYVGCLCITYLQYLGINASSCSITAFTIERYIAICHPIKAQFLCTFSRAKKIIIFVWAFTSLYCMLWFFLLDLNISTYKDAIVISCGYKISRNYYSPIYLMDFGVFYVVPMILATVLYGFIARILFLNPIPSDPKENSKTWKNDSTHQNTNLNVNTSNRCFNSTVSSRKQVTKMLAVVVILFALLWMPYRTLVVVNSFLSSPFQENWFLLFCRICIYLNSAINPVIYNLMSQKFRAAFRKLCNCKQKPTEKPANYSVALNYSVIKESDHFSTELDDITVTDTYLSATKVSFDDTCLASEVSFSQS
Summary of the method: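 Cells (TRHR-HEK293) are plated and kept 18 h at 37 °C/5% CO2. A calcium-sensitive dye is added for 2 h, compound follows for 5 min at room temperature, and TRH is then given at 1 nM final.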

[4] = target: Thyrotropin-releasing hormone receptor (Homo sapiens) (UniProt P34981); assay: qHTS assay to identify small molecule agonists of the thyrotropin-releasing hormone receptor (TRHR) signaling pathway (AID 1346891; calls by dose curve;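 note: HEK293 cells expressing TRHR with calcium dye readout; series mostly up to about 58 µM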)
Summary of the method: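 Kinetic fluorescence (3 min, 1 s intervals) reported intracellular calcium after compound transfer onto TRHR-Hek293 cells pre-loaded with dye for 2 h at 37 °C.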

[5] = Human pregnane X receptor (PXR) small molecule agonists, qHTS cell viability counter screen (AID 1346977); note: nearly all actives have a fitted effect of over 50% in size
Summary of the method: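 HepG2 cells stably carrying the PXR-Luc reporter are cultured with 5% charcoal-stripped FBS and treated with compounds for 24hr. CellTiter-Fluor is added at 23hr and fluorescence is read after 1hr.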

[6] = Caspase-3/7 induction in HepG2 cells by small molecules, qHTS assay (AID 1346978); note: nearly all actives have a fitted effect of over 15% in size
Summary of the method: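 Wild-type HepG2 cells, 2,000/well, settled 5 hr at 37 C and 5% CO2, then compound-treated for 17 hr; caspase-3/7 activity read by luminescent Caspase-Glo 3/7 after 30 min at room temperature.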

[7] = Caspase-3/7 induction in CHO-K1 cells by small molecules, qHTS cell viability counter screen (AID 1346979); note: nearly all actives have a fitted effect of over 35% in size
Summary of the method: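 Seeding: 1,500 CHO-K1 cells/well. Rest: 5hr, 37C. Treatment: compounds in DMSO, 16hr. Read: CellTiter-Fluor, 1hr, fluorescence.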

[8] = Caspase-3/7 induction in CHO-K1 cells by small molecules, qHTS assay (AID 1346980); note: nearly all actives have a fitted effect of over 15% in size
Summary of the method: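 Wild-type CHO-K1 cells exposed to compounds for 17hr at 37 C, 5% CO2. Caspase-3/7 activity then measured by Caspase-Glo 3/7 luminescence after 30min at room temperature.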

[9] = Caspase-3/7 induction in HepG2 cells by small molecules, qHTS cell viability counter screen (AID 1346981); note: series mostly up to about 92 µM; nearly all actives have a fitted effect of over 30% in size
Summary of the method: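 Steps: seed 2,000 HepG2 cells per well; incubate 5 hr at 37 C; pin-add compounds in DMSO; incubate 16 hr; add CellTiter-Fluor; after 1 hr at 37 C and 5% CO2, read fluorescence.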

[10] = target: Nuclear receptor subfamily 1 group I member 2 (Homo sapiens) (UniProt O75469); assay: Human pregnane X receptor (PXR) small molecule agonists, qHTS assay (AID 1346982); note: nearly all actives have a fitted effect of over 35% in size
Nuclear receptor subfamily 1 group I member 2 (Homo sapiens), sequence (O75469 whole entry, looked up): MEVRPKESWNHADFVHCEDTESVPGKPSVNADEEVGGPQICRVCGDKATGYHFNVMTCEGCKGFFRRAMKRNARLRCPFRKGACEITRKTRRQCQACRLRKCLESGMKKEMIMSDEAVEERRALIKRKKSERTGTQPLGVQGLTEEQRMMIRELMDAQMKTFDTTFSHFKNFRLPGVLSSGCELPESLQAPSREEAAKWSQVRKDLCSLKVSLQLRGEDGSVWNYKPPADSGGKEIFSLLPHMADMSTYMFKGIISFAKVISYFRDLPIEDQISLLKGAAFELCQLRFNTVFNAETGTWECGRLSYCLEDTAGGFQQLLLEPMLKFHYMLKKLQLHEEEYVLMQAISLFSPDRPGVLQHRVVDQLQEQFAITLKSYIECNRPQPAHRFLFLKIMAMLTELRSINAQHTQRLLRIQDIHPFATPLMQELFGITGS
Summary of the method: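 Agonist mode qHTS: PXR-Luc HepG2 cells plated 5 hr before DMSO-dissolved compounds were pinned in, cultured 24 hr at 37 C, 5% CO2; ONE-Glo luminescence readout.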

[11] = target: Cytochrome P450 2D6 (Homo sapiens) (UniProt P10635); assay: Cytochrome P450 Family 2 Subfamily D Member 6 (CYP2D6) small molecule antagonists: luciferase reporter qHTS assay (AID 1671196); note: series mostly up to about 120 µM; nearly all actives have a fitted effect of over 50% in size
Cytochrome P450 2D6 (Homo sapiens), sequence (P10635 whole entry, looked up): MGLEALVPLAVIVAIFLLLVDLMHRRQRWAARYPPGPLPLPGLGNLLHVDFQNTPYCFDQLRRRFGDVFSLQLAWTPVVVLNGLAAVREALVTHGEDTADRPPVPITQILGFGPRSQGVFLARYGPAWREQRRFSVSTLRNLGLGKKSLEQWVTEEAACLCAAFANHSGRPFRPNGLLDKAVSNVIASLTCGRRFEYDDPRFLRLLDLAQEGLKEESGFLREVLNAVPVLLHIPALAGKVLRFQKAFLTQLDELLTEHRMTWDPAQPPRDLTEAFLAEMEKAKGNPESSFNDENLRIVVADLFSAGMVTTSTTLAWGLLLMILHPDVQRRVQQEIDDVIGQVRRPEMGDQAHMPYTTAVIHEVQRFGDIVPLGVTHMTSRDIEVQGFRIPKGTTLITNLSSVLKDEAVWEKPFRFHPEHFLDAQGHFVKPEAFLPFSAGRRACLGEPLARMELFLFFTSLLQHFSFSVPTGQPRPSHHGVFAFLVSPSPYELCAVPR
Summary of the method: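 P450-Glo format: CYP2D6 converts a proluciferin substrate to luciferin in an NADPH-driven reaction lasting 1 h at room temperature. Light output, proportional to CYP2D6 activity, reflects interference by test chemicals.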

[12] = target: Cytochrome P450 2C9 (Homo sapiens) (UniProt P11712); assay: Cytochrome P450 Family 2 Subfamily C Member 9 (CYP2C9) small molecule antagonists: luciferase reporter qHTS assay (AID 1671198); note: series mostly up to about 120 µM; nearly all actives have a fitted effect of over 50% in size
Cytochrome P450 2C9 (Homo sapiens), sequence (P11712 whole entry, looked up): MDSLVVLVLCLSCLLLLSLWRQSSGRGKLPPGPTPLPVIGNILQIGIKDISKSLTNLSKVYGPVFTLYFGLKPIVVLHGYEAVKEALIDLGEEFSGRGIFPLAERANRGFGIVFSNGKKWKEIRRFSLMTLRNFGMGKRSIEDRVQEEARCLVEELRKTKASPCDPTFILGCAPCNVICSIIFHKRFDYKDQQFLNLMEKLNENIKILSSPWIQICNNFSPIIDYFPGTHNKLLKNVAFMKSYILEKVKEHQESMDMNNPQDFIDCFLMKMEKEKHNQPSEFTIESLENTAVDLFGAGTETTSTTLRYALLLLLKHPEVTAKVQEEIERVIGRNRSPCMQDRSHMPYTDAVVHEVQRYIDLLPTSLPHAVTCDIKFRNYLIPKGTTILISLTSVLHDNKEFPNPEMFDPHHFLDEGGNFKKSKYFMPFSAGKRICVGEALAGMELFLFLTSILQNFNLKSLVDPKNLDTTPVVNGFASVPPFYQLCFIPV
Summary of the method: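 P450-Glo proluciferin substrate with CYP2C9 enzyme; 10 min RT preincubation, then NADPH regeneration 1 h at 37C; luciferin detection reagent 20 min RT, luminescence in relative luminescence units.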

[13] = target: Cytochrome P450 1A2 (Homo sapiens) (UniProt P05177); assay: Cytochrome P450 Family 1 Subfamily A Member 2 (CYP1A2) small molecule antagonists: luciferase reporter qHTS assay (AID 1671199); note: series mostly up to about 120 µM; nearly all actives have a fitted effect of over 50% in size
Cytochrome P450 1A2 (Homo sapiens), sequence (P05177 whole entry, looked up): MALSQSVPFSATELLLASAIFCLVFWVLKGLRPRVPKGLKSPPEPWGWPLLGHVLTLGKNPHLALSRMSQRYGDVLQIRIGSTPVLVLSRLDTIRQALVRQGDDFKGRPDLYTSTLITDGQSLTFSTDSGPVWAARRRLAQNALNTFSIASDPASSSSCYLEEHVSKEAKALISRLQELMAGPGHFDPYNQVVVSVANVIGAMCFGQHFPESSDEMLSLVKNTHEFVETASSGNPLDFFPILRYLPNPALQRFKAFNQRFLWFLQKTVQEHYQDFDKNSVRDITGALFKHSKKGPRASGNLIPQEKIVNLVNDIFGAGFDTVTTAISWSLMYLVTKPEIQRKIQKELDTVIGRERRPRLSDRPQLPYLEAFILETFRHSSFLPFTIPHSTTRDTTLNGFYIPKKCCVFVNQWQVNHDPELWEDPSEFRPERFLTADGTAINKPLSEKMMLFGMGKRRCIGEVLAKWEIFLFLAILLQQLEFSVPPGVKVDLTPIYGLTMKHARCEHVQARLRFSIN
Summary of the method: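 Inhibition of CYP1A2 conversion of proluciferin to luciferin, detected by luminescence. Reaction run 1 h at room temperature with NADPH regeneration after brief compound preincubation.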

[14] = target: Voltage-gated inwardly rectifying potassium channel KCNH2 (Homo sapiens) (UniProt Q12809); assay: Human Ether-a-go-go-Related Gene (hERG) channel small molecule antagonists: fluorescence cell-based qHTS assay (AID 1671200)
Voltage-gated inwardly rectifying potassium channel KCNH2 (Homo sapiens), sequence (Q12809 whole entry, looked up): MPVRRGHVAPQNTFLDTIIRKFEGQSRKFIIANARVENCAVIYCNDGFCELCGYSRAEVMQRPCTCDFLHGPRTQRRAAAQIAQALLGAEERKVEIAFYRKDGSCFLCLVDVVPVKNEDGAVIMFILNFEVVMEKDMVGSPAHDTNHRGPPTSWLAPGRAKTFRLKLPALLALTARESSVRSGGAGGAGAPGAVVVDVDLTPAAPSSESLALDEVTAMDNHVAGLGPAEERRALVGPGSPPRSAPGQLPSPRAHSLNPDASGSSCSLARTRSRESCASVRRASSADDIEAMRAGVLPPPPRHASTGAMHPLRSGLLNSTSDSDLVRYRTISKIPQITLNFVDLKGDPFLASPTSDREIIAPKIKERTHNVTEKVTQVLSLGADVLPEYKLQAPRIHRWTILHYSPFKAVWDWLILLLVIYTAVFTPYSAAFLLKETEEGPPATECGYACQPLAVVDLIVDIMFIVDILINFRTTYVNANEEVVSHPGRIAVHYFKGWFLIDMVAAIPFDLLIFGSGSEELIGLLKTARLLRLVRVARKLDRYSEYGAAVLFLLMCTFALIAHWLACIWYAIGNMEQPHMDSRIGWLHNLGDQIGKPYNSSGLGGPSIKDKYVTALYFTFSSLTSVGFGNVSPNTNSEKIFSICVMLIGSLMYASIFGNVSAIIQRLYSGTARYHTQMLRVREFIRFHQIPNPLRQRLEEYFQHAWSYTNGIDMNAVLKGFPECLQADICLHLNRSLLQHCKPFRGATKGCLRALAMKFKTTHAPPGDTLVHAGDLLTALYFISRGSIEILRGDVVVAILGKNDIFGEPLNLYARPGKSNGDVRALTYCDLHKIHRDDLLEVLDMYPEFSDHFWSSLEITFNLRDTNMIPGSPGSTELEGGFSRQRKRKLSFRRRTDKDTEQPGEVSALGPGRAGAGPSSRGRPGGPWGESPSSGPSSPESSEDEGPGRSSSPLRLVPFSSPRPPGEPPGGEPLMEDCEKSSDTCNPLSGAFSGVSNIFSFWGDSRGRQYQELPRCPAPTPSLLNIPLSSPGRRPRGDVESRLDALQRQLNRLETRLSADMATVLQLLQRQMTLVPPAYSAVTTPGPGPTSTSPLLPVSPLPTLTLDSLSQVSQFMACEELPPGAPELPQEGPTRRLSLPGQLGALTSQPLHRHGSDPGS
Summary of the method: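 First, 1000 cells per well are seeded and cultured overnight at 37 C. Next, FluxOR II dye is loaded for 1 h at room temperature, protected from light. After 10 more minutes, stimulus is added and fluorescence is read.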

[15] = target: Cytochrome P450 3A4 (Homo sapiens) (UniProt P08684); assay: Cytochrome P450 Family 3 Subfamily A Member 4 (CYP3A4) small molecule antagonists: luciferase reporter qHTS assay (AID 1671201)
Cytochrome P450 3A4 (Homo sapiens), sequence (P08684 whole entry, looked up): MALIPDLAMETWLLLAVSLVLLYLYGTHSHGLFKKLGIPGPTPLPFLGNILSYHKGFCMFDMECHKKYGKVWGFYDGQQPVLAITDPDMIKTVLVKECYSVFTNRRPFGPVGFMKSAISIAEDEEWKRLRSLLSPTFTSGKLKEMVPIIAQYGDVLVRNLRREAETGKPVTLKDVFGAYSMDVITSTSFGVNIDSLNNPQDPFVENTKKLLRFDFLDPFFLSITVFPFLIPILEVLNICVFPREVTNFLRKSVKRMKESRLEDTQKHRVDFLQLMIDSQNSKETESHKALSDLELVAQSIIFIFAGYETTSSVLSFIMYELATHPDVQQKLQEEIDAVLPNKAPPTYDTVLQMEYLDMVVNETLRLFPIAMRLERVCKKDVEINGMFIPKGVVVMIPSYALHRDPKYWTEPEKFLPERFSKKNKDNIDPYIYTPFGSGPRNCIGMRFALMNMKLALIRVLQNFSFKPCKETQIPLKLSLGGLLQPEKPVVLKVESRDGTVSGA
Summary of the method: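 Enzyme and proluciferin substrate are mixed with test chemicals for 10 min, then NADPH regeneration system drives turnover for 1 h at room temperature. A detection reagent halts the reaction; luminescence after 20 min gives relative activity.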

[16] = target: Nuclear receptor subfamily 1 group I member 2 (Rattus norvegicus) (UniProt Q9R1A7); assay: Rat pregnane X receptor (rPXR) activation by small molecules, qHTS assay (AID 1346983); details: rPXR luciferase reporter cells, One-Glo luminescence, 24 h; stronger effect = higher value; note: nearly all actives have a fitted effect of over 20% in size
Nuclear receptor subfamily 1 group I member 2 (Rattus norvegicus), sequence (Q9R1A7 whole entry, looked up): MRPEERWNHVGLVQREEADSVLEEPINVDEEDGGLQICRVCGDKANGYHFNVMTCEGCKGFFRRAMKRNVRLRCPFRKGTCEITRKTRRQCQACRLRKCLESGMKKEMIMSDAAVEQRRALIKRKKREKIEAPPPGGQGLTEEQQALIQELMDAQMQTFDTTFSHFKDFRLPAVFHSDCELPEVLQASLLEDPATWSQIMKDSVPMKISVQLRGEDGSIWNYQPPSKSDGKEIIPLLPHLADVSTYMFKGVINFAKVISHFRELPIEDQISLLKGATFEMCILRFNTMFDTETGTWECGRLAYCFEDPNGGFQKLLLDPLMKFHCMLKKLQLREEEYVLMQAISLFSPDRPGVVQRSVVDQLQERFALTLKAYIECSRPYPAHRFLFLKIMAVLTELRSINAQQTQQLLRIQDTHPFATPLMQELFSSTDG
Summary of the method: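 Cell-based rPXR activation assay: rPXR cells, 2,000 per well, rested 5hr at 37 C, then exposed to compounds in DMSO for 24 hr at 37 C. Luciferase activity read by One-Glo luminescence after 30 min at room temperature.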

[17] = target: Nuclear receptor subfamily 1 group I member 2 (Homo sapiens) (UniProt O75469); assay: CYP3A4 induction through human pregnane X receptor (PXR) by small molecules, qHTS assay (AID 1346984); note: nearly all actives have a fitted effect of over 40% in size
Summary of the method: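 Steps: seed DPX-2 cells, 5 hr at 37C; pin-transfer compounds; 24 hr at 37C; add Luciferin-IPA (3uM final), 3 hr at 37C; add One-Glo, 30 min RT; read luminescence.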

[18] = target: Nuclear receptor subfamily 1 group I member 2 (Homo sapiens) (UniProt O75469); assay: Human pregnane X receptor (PXR) activation by small molecules, qHTS assay (AID 1346985); note: nearly all actives have a fitted effect of over 40% in size
Summary of the method: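 DPX-2 cells (HepG2 co-transfected with a PXR response element and a CYP3A4-promoter luciferase construct) were seeded at 2,000 per well, rested 5 hr at 37C, then exposed to DMSO-dissolved compounds for 24 hr. Activation was read as luciferase luminescence.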

[19] = target: Cytochrome P450 2C19 (Homo sapiens) (UniProt P33261); assay: Cytochrome P450 Family 2 Subfamily C Member 19 (CYP2C19) small molecule antagonists: luciferase reporter qHTS assay (AID 1671197); note: series mostly up to about 120 µM; nearly all actives have a fitted effect of over 65% in size
Cytochrome P450 2C19 (Homo sapiens), sequence (P33261 whole entry, looked up): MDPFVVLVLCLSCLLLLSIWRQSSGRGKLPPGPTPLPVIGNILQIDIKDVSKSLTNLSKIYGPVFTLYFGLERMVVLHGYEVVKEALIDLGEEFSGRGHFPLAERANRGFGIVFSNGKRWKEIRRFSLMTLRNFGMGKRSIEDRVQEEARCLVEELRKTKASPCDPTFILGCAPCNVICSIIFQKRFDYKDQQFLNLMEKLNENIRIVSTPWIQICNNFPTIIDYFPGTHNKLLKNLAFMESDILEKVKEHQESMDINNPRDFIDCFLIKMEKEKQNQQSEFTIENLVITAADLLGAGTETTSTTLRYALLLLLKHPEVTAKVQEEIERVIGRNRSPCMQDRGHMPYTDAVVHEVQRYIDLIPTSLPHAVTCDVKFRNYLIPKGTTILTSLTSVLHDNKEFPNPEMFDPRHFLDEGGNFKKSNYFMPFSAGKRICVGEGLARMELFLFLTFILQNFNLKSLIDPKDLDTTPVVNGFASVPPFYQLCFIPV
Summary of the method: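 Relative luminescence units recorded 20 min after the detection reagent stopped a 1 h, 37C CYP2C19 reaction on proluciferin substrate, which was started by NADPH regeneration following 10 min room-temperature compound preincubation; ketoconazole positive control.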
% is set by controls: 0 for no effect and ±100 for the full control effect.

COc1cc2c(cc1OC)CN(C(=O)[C@H](C)N[C@@H](CCc1ccccc1)C(=O)O)[C@H](C(=O)O)C2
inactive: outcome [1] | outcome [2] | outcome [3] | outcome [4] | outcome [5] | outcome [6] | Potency [7] | outcome [8] | outcome [9] | Potency [10] | Potency [11] | Potency [12] | Potency [13] | Potency [14] | Potency [15]

CCC[C@@H]1C[C@@H](C(=O)N[C@@H]([C@H]2O[C@H](SC)[C@H](O)[C@@H](O)[C@H]2O)[C@@H](C)O)N(C)C1
inactive: outcome [1] | outcome [2] | outcome [3] | outcome [4] | outcome [5] | outcome [6] | Potency [7] | outcome [8] | outcome [9] | Potency [10] | max activation [16] 0.287% | Potency [17] | Potency [18] | Potency [19] | Potency [12] | Potency [13] | Potency [15]

COC(=O)CCCCC(CCSS/C(CCO)=C(\C)N(C=O)Cc1cnc(C)nc1N)SC(C)=O (stereo not drawn)
inactive: outcome [1] | outcome [2] | outcome [3] | outcome [4] | outcome [5] | outcome [6] | Potency [7] | outcome [8] | outcome [9] | Potency [10] | Potency [11] | Potency [12] | Potency [13] | Potency [14]

O=C(CCCl)NCCc1ccccc1
inactive: outcome [1] | outcome [2] | outcome [3] | outcome [4] | outcome [5] | outcome [6] | Potency [7] | outcome [8] | outcome [9] | Potency [10] | Potency [19] | Potency [12] | Potency [13] | Potency [15]

Cn1c(=O)c2c(ncn2CCO)n(C)c1=O
inactive: outcome [1] | outcome [2] | outcome [3] | outcome [4] | outcome [5] | outcome [6] | Potency [7] | outcome [8] | outcome [9] | Potency [10] | Potency [11] | Potency [12] | Potency [14] | Potency [15]

C=CC(=O)OCC1CCCO1 (stereo not drawn)
inactive: outcome [1] | outcome [2] | outcome [3] | outcome [4] | outcome [5] | outcome [6] | Potency [7] | outcome [8] | outcome [9] | Potency [10] | Potency [11] | Potency [19] | Potency [12] | Potency [13] | Potency [14] | Potency [15]

O=C(O)c1cc2ccccc2nc1C(=O)O
inactive: outcome [1] | outcome [2] | outcome [3] | outcome [4] | outcome [5] | outcome [6] | Potency [7] | outcome [8] | outcome [9] | Potency [10] | Potency [11] | Potency [12] | Potency [14] | Potency [15]

OCC1(CO)COCOC1
inactive: outcome [1] | outcome [2] | outcome [3] | outcome [4] | outcome [5] | outcome [6] | Potency [7] | outcome [8] | outcome [9] | Potency [10] | Potency [11] | Potency [12] | Potency [13] | Potency [15]
